We go through 15 compounds from PubChem BioAssay.

Active and inactive are the calls of the source.

One experiment has as its target Albumin (Bos taurus) (UniProt P02769). As to the kind of experiment: bovine serum albumin binders on microarray, profiling panel, artefact control for SMM control protein annotation, biochemical, small-molecule microarray, Alexa647 label, 635/667 nm fluorescence (AID 1118).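 Also: score merges 667 nm emission intensity and signal-to-noise per printed compound spot.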 The note with it: BSA-A647 binding, fluorescence 635 nm, higher = more signal.
Experiment [1] is described as follows: small-molecule microarray binders of probe aXIP, primary screen, biochemical, NeuroSMM set, 635/667 nm fluorescence (AID 1119).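 Also: probe is the protein aXip251-270 applied at 1 µg/mL to compound-printed slides; binding of probe to printed compounds measured as 667 nm fluorescence plus signal to noise.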 The note with it: higher = more signal, called active from +8 up or from −8 down.
The nature of experiment [2]: small-molecule binders of probe aNOTCH3, primary screen, biochemical, small-molecule microarray, 635/667 nm fluorescence (AID 1120).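 Also: probe is a biotin-tagged antibody raised against NOTCH3 rather than NOTCH3 protein; score merges spot fluorescence near 667 nm with spot signal to noise.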 The note with it: higher = more signal.
The nature of experiment [3]: small-molecule binders of probe aNOTCH2, primary screen, biochemical, small-molecule microarray, 635/667 nm fluorescence (AID 1121).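 Also: score merges feature fluorescence read at 667 nm with its signal to noise.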 The conditions noted are these: higher = more signal.
Experiment [4] addresses Carbonic anhydrase 2 (Homo sapiens) (UniProt P00918). Description: CAII small-molecule binders, profiling panel, biochemical, small-molecule microarray, Alexa647-labelled CAII (AID 1122). The conditions noted are these: CAII-A647 binding fluorescence, higher = more signal.
Experiment [5] can be described thus: COS7 lysate on small-molecule microarray, probe aHis, 635 nm (AID 1123).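 Also: z-score combines 667nm fluorescence intensity with signal-to-noise per printed compound spot.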 The note with it: COS7 cell lysate, fluorescence, higher = more signal.
Experiment [6] is described as follows: compound binding in COS7 lysate, probe aLAP1, primary screen, cell lysate, small-molecule microarray (AID 1124).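 Also: lysate comes from COS7 cells expressing LAP1 and is applied at 0.3 µg/mL; score merges spot fluorescence near 667 nm with signal-to-noise over triplicate slides.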 The note with it: probe aLAP1, fluorescence, higher = more signal.
The subject of the next experiment is Sam68 (KHDRBS1). As to the kind of experiment: Sam68 small-molecule binders, primary screen, biochemical, small-molecule microarray, 635 nm fluorescence (AID 1125).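 Also: score merges 667 nm channel intensity with signal to noise over triplicate slides.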 The note with it: small-molecule microarray binding, higher = more signal.
Experiment [7] deals with Chordin-like protein 2 (CHRDL2). Description: CHRDL2 small-molecule binders, primary screen, biochemical, small-molecule microarray, 635 nm fluorescence (AID 1126).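 Also: printed compound slides probed with Chrdl2 protein at 4 µg/mL for 1 h at 4 C; score merges 667 nm emission intensity with signal to noise over three replicate slides.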 The conditions noted are these: small-molecule microarray binding, fluorescence 635 nm; higher = more signal.
Experiment [8] concerns the target Concanavalin-A (Canavalia ensiformis) (UniProt P02866). As to the kind of experiment: ConA small-molecule binders, primary screen, artefact control for SMM control protein annotation, biochemical, small-molecule microarray, Alexa647 label, 635 nm (AID 1127).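 Also: z combines 667 nm emission intensity with signal-to-noise across three replicate slides.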 The note with it: ConA-A647 binding fluorescence, higher = more signal.

Concanavalin-A (Canavalia ensiformis), sequence (P02866 whole entry, looked up): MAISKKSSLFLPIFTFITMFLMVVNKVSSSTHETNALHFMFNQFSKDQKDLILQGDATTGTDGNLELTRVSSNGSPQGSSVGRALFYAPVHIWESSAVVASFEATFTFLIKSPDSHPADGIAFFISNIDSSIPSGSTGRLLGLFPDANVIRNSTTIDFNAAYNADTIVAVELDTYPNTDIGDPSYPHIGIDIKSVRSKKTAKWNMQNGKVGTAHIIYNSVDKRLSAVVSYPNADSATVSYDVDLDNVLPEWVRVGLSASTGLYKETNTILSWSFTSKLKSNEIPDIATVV
Albumin (Bos taurus), sequence (P02769 whole entry, looked up): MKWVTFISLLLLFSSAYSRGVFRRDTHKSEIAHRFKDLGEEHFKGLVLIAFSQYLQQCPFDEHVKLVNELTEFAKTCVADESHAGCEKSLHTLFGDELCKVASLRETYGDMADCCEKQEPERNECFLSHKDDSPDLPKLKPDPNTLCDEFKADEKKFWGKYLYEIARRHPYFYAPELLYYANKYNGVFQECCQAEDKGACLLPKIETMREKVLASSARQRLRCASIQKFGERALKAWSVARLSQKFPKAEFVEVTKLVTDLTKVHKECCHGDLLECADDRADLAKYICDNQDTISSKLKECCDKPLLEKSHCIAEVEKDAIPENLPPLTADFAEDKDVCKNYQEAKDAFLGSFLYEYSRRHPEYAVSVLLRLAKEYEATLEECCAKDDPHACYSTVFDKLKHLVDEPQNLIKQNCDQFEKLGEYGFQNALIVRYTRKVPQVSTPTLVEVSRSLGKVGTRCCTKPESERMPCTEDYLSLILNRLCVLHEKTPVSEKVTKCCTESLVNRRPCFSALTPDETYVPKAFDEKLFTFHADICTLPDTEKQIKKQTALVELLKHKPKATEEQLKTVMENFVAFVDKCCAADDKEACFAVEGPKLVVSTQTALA

In the case of `O=C(NC1CC1)[C@@H]1c2ccccc2C(=O)N(Cc2cc(C(F)(F)F)cc(C(F)(F)F)c2)[C@H]1c1ccc(CO)cc1`, the composite z-score with Albumin (Bos taurus) was -0.148; in experiment [2] it was -0.352; in experiment [3] it was -0.102; in experiment [4] it was 0.679; in experiment [5], 1.29; in [6] it was 0.174. In addition, the composite z-score is 0.157 in the experiment on Sam68 (KHDRBS1), -0.936 in experiment [7] and 0.321 in experiment [8]. The composite Z-score in experiment [1] is -0.563 (inactive).

On to `COc1cc(CO)cc(I)c1O[C@H]1C=C(C(=O)NCCO)C[C@@H]2O[C@H]12`, for which the composite z-score is -0.39 in the experiment with Albumin (Bos taurus); -0.0311 in experiment [2]; -0.0596 in experiment [3]; 0.465 in experiment [4]; 1.07 in experiment [5]; 0.0543 in experiment [6]. The composite z-score stood at 1.3 in the experiment on Sam68 (KHDRBS1), 1.36 in [7] and 1.01 in experiment [8]. For the same compound, the composite Z-score in experiment [1] is 1.49 (inactive).

As to `COc1ccc(C(O)C2C=CC3C(=O)N(c4ccccc4)C(=O)C3N2Nc2ccc(C#N)cc2)cc1OCc1ccccc1` (stereo not given), the composite z-score in the experiment with Albumin (Bos taurus) was found to be 1.06; in [2], 0.291; in experiment [3], 0.131; in experiment [4], 0.634; in experiment [5], 2.01; in [6] it was 1.17. Besides, the composite z-score in the experiment with Sam68 (KHDRBS1) is 1.3; in experiment [7], -0.333; in experiment [8] it was 1.1. Besides, the composite Z-score in experiment [1] is -0.502 (inactive).

For the compound `COC(=O)[C@@]1(Cc2ccc(OC)cc2)[C@H]2c3cc(C(=O)N4CCCC4)n(Cc4ccc(Cl)c(C(F)(F)F)c4)c3C[C@H]2CN1C(=O)c1ccccc1`, the composite z-score was found to be 1.05 with Albumin (Bos taurus); 0.322 in experiment [2]; 0.162 in experiment [3]; 0.696 in [4]; 3.2 in [5]; 1.16 in [6]. Further, the composite z-score is 1.29 in the experiment with Sam68 (KHDRBS1), -0.754 in [7] and 1.2 in [8]. The composite Z-score in experiment [1] is 0.0685 (inactive).

For the compound `COCCOC(=O)N1C(=O)[C@@]2(c3cc(C#CCCO)ccc31)[C@H](c1ccccc1OCCO)N1[C@H](c3ccccc3)[C@H](c3ccccc3)OC(=O)[C@H]1[C@@H]2C(N)=O`, the composite z-score in the experiment with Albumin (Bos taurus) is -0.0956; in experiment [2], -0.0054; in experiment [3], -0.118; in experiment [4] it was 0.578; in [5], 1.89; in experiment [6] it was 0.128. Also, the composite z-score with Sam68 (KHDRBS1) is 1.3; in experiment [7], 0.0193; in experiment [8], 1.05. Further, the composite Z-score in [1] was -0.0135 (inactive).

As to `CC1CC/C=C\[C@H]2OC34C=CCN(Cn5nnc6ccccc65)C(=O)[C@H]3N(CCCCCCO)C(=O)[C@@H]4C2C(=O)O1` (stereo not given in full), the composite z-score was -0.252 with Albumin (Bos taurus); -0.427 in experiment [2]; -0.214 in experiment [3]; 0.398 in [4]; -0.0339 in experiment [5]; 0.523 in [6]. Moreover, the composite z-score in the experiment on Sam68 (KHDRBS1) is -0.682; in [7] it was -1.25; in experiment [8], 0.257. Also, the composite Z-score in [1] was 0.347 (inactive).

Turning to `CC(C)C(=C=CC[C@H](O)c1ccccc1OCCO)C[C@H](O)COCc1ccccc1`, the composite z-score with Albumin (Bos taurus) is 0.435; in [2], -0.122; in [3], -0.172; in experiment [4] it was 0.736; in experiment [5], 1.08; in experiment [6], 0.565. Besides, the composite z-score in the experiment on Sam68 (KHDRBS1) is 0.24; in experiment [7] it was -0.163; in experiment [8] it was 0.377. Besides, in experiment [1], the composite Z-score is -0.392 (inactive).

As to `CC(C)N1C(=O)C[C@@](C(=O)NCCN2CCOCC2)(c2ccc([N+](=O)[O-])cc2)[C@H]1c1ccc(CO)cc1`, the composite z-score with Albumin (Bos taurus) is 0.408; in experiment [2] it was -0.256; in [3] it was -0.0836; in [4] it was 0.642; in experiment [5], 2.2; in experiment [6], 1.24. The composite z-score was -0.395 in the experiment on Sam68 (KHDRBS1), -1.26 in [7] and 0.257 in experiment [8]. Further, the composite Z-score in experiment [1] was 1.96 (inactive).

On to `CN1C(=O)[C@@H]2[C@@H](CC(COc3ccccc3)=C3[C@@H](CCc4ccccc4)OB(O)C[C@@H]32)C1=O`, for which the composite z-score with Albumin (Bos taurus) is -0.062; in [2], 0.135; in experiment [3] it was -0.0073; in [4], 0.229; in [5], 0.71; in experiment [6], 0.809. Besides, the composite z-score in the experiment on Sam68 (KHDRBS1) is 0.31; in [7] it was -0.102; in [8], -0.0514. Also, the composite Z-score in [1] is 0.581 (inactive).

Turning to `O=C1NC(=O)C2C1C=CC(C(O)c1ccc([N+](=O)[O-])cc1)N2Nc1ccccn1` (stereo not given), the composite z-score was -0.494 with Albumin (Bos taurus); -0.173 in experiment [2]; -0.0843 in [3]; 0.265 in experiment [4]; 0.555 in experiment [5]; 0.0223 in [6]. In addition, the composite z-score was -0.413 in the experiment with Sam68 (KHDRBS1), 0.472 in experiment [7] and -0.257 in [8]. For the same compound, the composite Z-score in experiment [1] was -0.267 (inactive).

As to `COCCOC(=O)N1C(=O)[C@@]2(c3cc(C#CCC(C(=O)OC)C(=O)OC)ccc31)[C@H](C(N)=O)[C@H]1C(=O)O[C@H](c3ccccc3)[C@H](c3ccccc3)N1[C@@H]2c1ccc(O)cc1`, the composite z-score in the experiment with Albumin (Bos taurus) was 0.751; in experiment [2], 0.104; in [3] it was -0.0282; in experiment [4], 0.407; in experiment [5], 1.97; in experiment [6], 0.134. The composite z-score in the experiment with Sam68 (KHDRBS1) was 1.3; in experiment [7] it was 0.778; in experiment [8] it was 0.951. Further, in experiment [1], the composite Z-score is -0.642 (inactive).

As to `CC(C)N1C(=O)c2ccccc2[C@](C)(C(=O)NCC(F)(F)F)[C@@H]1c1ccc(CO)cc1`, the composite z-score in the experiment with Albumin (Bos taurus) was -0.267; in experiment [2], -0.407; in experiment [3] it was 0.0344; in experiment [4] it was 0.852; in experiment [5], 2.55; in [6] it was 1.14. Further, the values for the composite z-score (in the experiment on Sam68 (KHDRBS1); in [7]; in [8]) were -0.701, -0.912 and -1.22, respectively. Also, the composite Z-score in [1] is -0.415 (inactive).

For the compound `C[C@]1(C(=O)O)c2ccccc2C(=O)N(Cc2cc(F)cc(C(F)(F)F)c2)[C@H]1c1ccc(CO)cc1`, the composite z-score is 0.286 in the experiment with Albumin (Bos taurus); -0.0126 in [2]; -0.182 in experiment [3]; 0.677 in [4]; 1.6 in experiment [5]; -0.276 in [6]. Besides, the figures for the composite z-score (in the experiment on Sam68 (KHDRBS1); in [7]; in experiment [8]) were 0.0491, 0.447 and 0.255, respectively. Also, the composite Z-score in [1] was -0.228 (inactive).

Regarding `C=C(CCCC)C(=O)CC[C@@H](OC(=O)c1ccccc1-c1ccccc1C(=O)O)c1ccccc1OCCO`, the composite z-score in the experiment with Albumin (Bos taurus) was 0.269; in experiment [2], -0.207; in [3], -0.14; in experiment [4], 0.626; in [5], -0.467; in [6], 0.712. Also, the composite z-score in the experiment on Sam68 (KHDRBS1) was 0.523; in experiment [7], 0.492; in experiment [8], 1.05. The composite Z-score in [1] is -0.136 (inactive).

`OCCCC1=CC(c2ccc(CN3CCCC3)cc2)N(Cc2cccc(OC(F)(F)F)c2)CC1` (stereo not given): the composite z-score is 0.465 with Albumin (Bos taurus); 0.0642 in [2]; -0.0907 in experiment [3]; -0.0985 in [4]; 0.251 in experiment [5]; -0.309 in experiment [6]. In addition, the composite z-score in the experiment on Sam68 (KHDRBS1) is -0.0506; in experiment [7] it was 0.248; in [8], -0.796. In [1], the composite Z-score is 0.451 (inactive).
